Sampled rows, rich in hits. Any-hit rate of the full collection: about 9.2%.
FLuc modulator: firefly luciferase modulation, counter-screen for miR-21 project | Potency, µM (top dose mostly 57.5 µM), without a hit: at the highest dose activity change, negative = inhibition, actives largely listed as inhibitors | P08659 | 6.9% of 360,000 active | purified FLuc, Km substrates, luminescence inhibition | AID 588342;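 also: plate controls were vehicle for no effect and reference inhibitor for full effect; nearly all actives have a fitted effect of over 55% in size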
Target sequence (P08659 whole entry, looked up): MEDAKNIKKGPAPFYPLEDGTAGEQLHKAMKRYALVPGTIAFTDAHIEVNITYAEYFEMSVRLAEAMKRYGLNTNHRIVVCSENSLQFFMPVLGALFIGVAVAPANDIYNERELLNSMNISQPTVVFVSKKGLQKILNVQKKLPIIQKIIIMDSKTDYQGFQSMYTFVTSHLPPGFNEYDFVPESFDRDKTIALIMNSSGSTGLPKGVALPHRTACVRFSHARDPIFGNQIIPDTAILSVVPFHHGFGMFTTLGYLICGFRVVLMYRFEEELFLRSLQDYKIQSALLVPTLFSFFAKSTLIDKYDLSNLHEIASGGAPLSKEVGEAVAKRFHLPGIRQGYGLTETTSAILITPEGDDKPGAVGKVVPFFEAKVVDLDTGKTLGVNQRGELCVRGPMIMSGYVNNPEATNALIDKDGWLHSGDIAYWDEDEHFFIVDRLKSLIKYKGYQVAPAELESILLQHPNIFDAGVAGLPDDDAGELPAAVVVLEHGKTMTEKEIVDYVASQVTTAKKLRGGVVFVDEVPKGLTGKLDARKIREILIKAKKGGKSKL
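Purified P. pyralis luciferase, 10 nM final, with Km-level 10 uM D-luciferin and 10 uM ATP in 50 mM Tris acetate pH 7.5, 10 mM Mg acetate, 0.01% Tween-20, 0.05% BSA; 6-point qHTS titration about 60 µM downward; luminescence read.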
SMN2 splice enh: SMN2 splice variant enhancement; HEK293 SMN2-luciferase splicing reporter, luminescence, 30-36 h; Potency, µM (titrated, usually from 46.1 µM), for the others: at the top dose activity change, positive = activation, most hits filed as activators; 2.8% of 210,000 active; also: % of control where 0% means no effect; nearly all actives have a fitted effect of over 55% in size
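HEK293 cells carry an SMN2 […]–luciferase reporter in which exon 7 inclusion puts luciferase in frame. Cells were plated 10-12 h before compound addition, then incubated 30-36 h at 37C. ONE-Glo luminescence was read; sodium butyrate at 4.5 mM final served as control.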
ELG1 DNA repair: inhibitors of ELG1-dependent DNA repair in HEK293T cells; HEK293T ELG1-luciferase reporter, luminescence, 16 h; DNA damage induced by 5-fluorouridine; Potency, µM (titrated, usually from 46.1 µM), without a hit: top-dose activity change, negative = inhibition, actives largely listed as inhibitors; 2.3% of 330,000 active; also: % is scaled to controls: 0 for no effect and ±100 for the full control effect; nearly all actives have a fitted effect of over 55% in size
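DMSO vehicle served as the neutral condition. Each well held 2,000 cells given 5-fluorouridine plus compound; after 16 hr at 37 °C/5% CO2, ONE-Glo was added and luciferase measured 30 min later.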
Rab9 prom act: Rab9 promoter activation; Huh7 Rab9 promoter-luciferase reporter, luminescence, 24 h; Potency, µM (highest dose often 9.22 µM), inactives show at the top dose activation, negative = inhibition, usual class: activators; 2.8% of 320,000 active; also: % of control where 0% means no effect; nearly all actives have a fitted effect of over 60% in size
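Using Huh7 cells stably transfected with Rab9 promoter–luciferase, compounds were incubated 24 h at 37 °C, 5% CO2; luciferase luminescence was read 10 min after reagent addition.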
NPC1 promoter act: NPC1 promoter activation | Huh7 NPC1 promoter luciferase reporter, 24 h | Potency, µM (series often up to 9.22 µM), inactives show at the highest dose activation, hits mostly activators | 2.4% of 320,000 active | AID 485313; also: % of control where 0% means no effect; nearly all actives have a fitted effect of over 60% in size
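Stably transfected Huh7 (NPC1 promoter→luciferase), 1500 cells/well in Opti-MEM + 10% FBS, 2 h settle, then compound 24 h at 37 °C. Luminescence after 10 min with Amplite reagent.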
ELG1 genotox: inducers of genotoxicity in HEK293T ELG1-luciferase cells. HEK293T ELG1-luciferase reporter, luminescence, 16 h. Potency, µM (doses to about 46 µM), for inactives: top-dose activity change, positive = activation, usual class: activators. 1.3% of 330,000 active. AID 504466; also: % of control where 0% means no effect; nearly all actives have a fitted effect of over 60% in size
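16 hr compound incubation (37 °C, 5% CO2) of HEK293T cells carrying luciferase-tagged ELG1; luciferase then measured by ONE-Glo luminescence after 30 min at RT.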
Numbers without * were called inactive; ? = inconclusive; . = no result given. Calls follow the shape of the dose curve; as a rule, active = well fitted curve in the direction sought with a large enough effect; inconclusive = small, poorly fitted or top-dose-only effect, or another doubt; inactive = no such curve, though single readings can be large; an effect the other way counts as inactive or inconclusive. Potency is read from the fitted curve at half-maximal effect.

SMILES	FLuc modulator	SMN2 splice enh	ELG1 DNA repair	Rab9 prom act	NPC1 promoter act	ELG1 genotox
Cn1c(Nc2ccccc2)nc2ccccc21	?	.	?	21.3%	15.2%	6.4%
O=C(CNC(=O)c1ccccc1F)NCC(c1cccs1)N1CCOCC1 (stereo not drawn)	5.6%	.	15.8%	-0.4%	-1.1%	0.0%
Cc1cccc(CCNC(=O)c2sc3nc4n(c(=O)c3c2C)CCCC4)c1	13.5µM*	.	.	.	.	.
O=C(Nc1ccccc1)Nc1cccc(-c2cn3cccnc3n2)c1	9.53µM*	-1.3%	-6.0%	?	10.1%	-8.5%
O=c1cc(-c2ccccc2)nc2nc(SCc3ccccc3)[nH]n12	26.9µM*	6.3%	8.8%	8.3%	1.1%	12.4%
CCOC(=O)C1(CC2CCCCO2)CCN(C(=O)Nc2ccccc2)CC1 (stereo not drawn)	?	.	?	24.5%	7.6%	-1.1%
COCCn1c(C)cc(C2=NNC(=NC3CC3)SC2)c1C	0.239µM*	-103.1%	5.17µM*	-36.7%	-41.5%	-18.5%
COC(=O)COc1cccc(NC(=O)c2ccc(C)cc2)c1	12µM*	-3.4%	-4.4%	-1.0%	-7.0%	3.1%
O=C(Nc1ccc(N2CCCC2)c(Cl)c1)c1cccs1	2.39µM*	2.82µM*	?	0.447µM*	0.708µM*	2.31µM*
COc1ccccc1OCc1nc(-c2cccc(C)c2)no1	8.49µM*	?	.	.	.	.
COc1cc(-c2cc(C(=O)NCc3ccco3)c3ccccc3n2)cc(OC)c1OC	-2.2%	.	13µM*	-1.4%	-3.9%	-22.4%
O=C(CSc1nnc(SCc2ccc(Cl)cc2)s1)N1CCOCC1	15.1µM*	-6.1%	-17.6%	0.1%	-15.3%	-0.3%
CC(C)CNC(=O)c1c(-c2ccccc2)c(-c2ccccc2)nn(C)c1=O	2.8%	4.9%	.	.	.	.
Cn1c(SCc2cccc(F)c2)nnc1-c1cnccn1	-18.8%	.	?	?	?	?
COc1ccccc1C(=O)Nc1cccc(SC)c1	16.9µM*	21.1%	?	16.3%	-1.9%	?
Cc1nc(C)c(C(=O)N/N=C/c2cn(C)c3ccccc23)s1	16.9µM*	-3.6%	?	8.0%	-2.5%	1.1%
CCCCCN(C(=O)CCC(=O)OCC(=O)N1CCCCC1C)c1c(N)n(CCCC)c(=O)[nH]c1=O (stereo not drawn)	3.7%	.	4.6%	13.8%	1.6%	7.2%
Cc1ccc(Nc2ncccc2C(N)=O)cc1[N+](=O)[O-]	12µM*	14.1µM*	?	3.55µM*	?	?
O=C(COC(=O)c1ccccc1[N+](=O)[O-])c1ccc(C2CCCCC2)cc1	0.135µM*	-55.7%	?	9.0%	-2.1%	2.2%
CCOCCCNC(=O)/C(C#N)=C/c1ccc(-c2ccc(S(=O)(=O)N3CCOCC3)cc2)o1	0.0%	-21.6%	?	0.6%	-3.1%	-11.5%
Cc1cccc(Cn2c(=O)n(Cc3ccccc3)c(=O)c3sc4ccccc4c32)c1	1.2%	10.5%	.	.	.	.
O=C(COc1cccc(Br)c1)Nc1ccc(Cl)c(S(=O)(=O)N2CCOCC2)c1	.	.	23.1µM*	.	.	-9.3%
COc1ccc(C(=O)COC(=O)c2ccc3c(c2)NC(=O)CS3)c(OC)c1	-5.7%	.	?	-2.7%	-7.7%	-12.1%
Cn1c(=O)c(/C=C/c2ccc(F)cc2)nc2ccccc21	6.75µM*	.	?	-29.9%	-30.3%	8.5%
CCOC(=O)C1(Cc2cccc(OC)c2)CCCN(C(=O)CNC(C)=O)C1 (stereo not drawn)	15.1µM*	.	?	3.16µM*	?	?
COc1ccc(Cl)cc1NC(=O)c1cc2c(s1)-c1ccccc1OC2	7.2%	-7.4%	.	.	.	.
COc1cc(C)ccc1OCC(=O)OCC(=O)c1cc(C)n(CC2CCCO2)c1C (stereo not drawn)	?	.	16.3%	0.6%	-0.4%	3.0%
